# An excerpt weighted towards active compounds, which were near 2.4% of everything screened.
# POLH inh: inhibitors of human DNA polymerase eta | Q9Y253 | recombinant Pol eta, fluorescent DNA replication assay | Potency, µM (titrated, usually from 114 µM), usual class: inhibitors | 1.2% of 390,000 active | AID 588591
# Target sequence (Q9Y253 whole entry, looked up): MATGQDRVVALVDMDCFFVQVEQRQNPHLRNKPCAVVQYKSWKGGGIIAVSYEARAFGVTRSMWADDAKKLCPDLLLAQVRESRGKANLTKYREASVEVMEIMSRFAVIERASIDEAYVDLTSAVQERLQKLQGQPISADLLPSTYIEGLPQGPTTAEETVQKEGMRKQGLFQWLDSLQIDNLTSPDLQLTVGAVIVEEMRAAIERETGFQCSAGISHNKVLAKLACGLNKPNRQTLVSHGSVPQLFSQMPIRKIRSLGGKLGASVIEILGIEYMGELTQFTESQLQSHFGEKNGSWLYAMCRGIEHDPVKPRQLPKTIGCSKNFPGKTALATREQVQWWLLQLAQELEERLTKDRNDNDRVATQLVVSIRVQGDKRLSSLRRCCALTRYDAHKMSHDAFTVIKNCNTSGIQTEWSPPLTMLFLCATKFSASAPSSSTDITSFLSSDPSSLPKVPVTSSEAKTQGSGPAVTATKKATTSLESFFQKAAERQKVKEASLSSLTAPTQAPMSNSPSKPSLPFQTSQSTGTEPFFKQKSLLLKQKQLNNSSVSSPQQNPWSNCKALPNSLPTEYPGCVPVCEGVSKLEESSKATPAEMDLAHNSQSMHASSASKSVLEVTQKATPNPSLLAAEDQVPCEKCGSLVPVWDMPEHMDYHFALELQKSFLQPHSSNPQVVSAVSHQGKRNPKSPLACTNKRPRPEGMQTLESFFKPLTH
#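 Pol eta (10 nM) was preincubated with compounds for 15 min at room temperature, after which fluorescent replication substrate (50 nM final) was added to start the reaction. Fluorescence was read kinetically at 0 and 10 min.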
# L3MBTL1 inh: inhibitors of human L3MBTL1; AlphaScreen L3MBTL1–H3K9me1 peptide binding; Potency, µM (highest dose often 57.1 µM), hits mostly inhibitors; 0.66% of 230,000 active; further: nearly all actives have a fitted effect of over 60% in size
#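 AlphaScreen proximity signal between nickel-chelate acceptor and streptavidin donor beads (final 10 ug/mL) reports binding of 50 nM L3MBTL1 to 75 nM biotin-H3 K9me1 peptide; complex incubated with compounds 30 min at room temperature; cefsulodin titration as control.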
# Pol kappa inh: DNA polymerase kappa (human) inhibition; Q9UBT6; purified Pol kappa, fluorescent DNA synthesis assay, 10 min; Potency, µM (series often up to 107 µM), actives largely listed as inhibitors; 0.53% of 400,000 active; AID 588579
#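 Kinetic fluorescence screen: compound preincubated 15 min RT with 10 nM enzyme; 50 nM substrate (final) initiates; reads at 0/10 min.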
# POLI inh: inhibitors of human DNA polymerase iota; 1% of 390,000 active; Q9UNA4; Potency, µM (titrated, usually from 115 µM), usual class: inhibitors; Pol iota fluorescent replication assay, 10 min
#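 Pol iota at 10 nM preincubated 15 min with compounds at room temperature; reaction started with fluorescent substrate, 50 nM final. Fluorescence read kinetically at 0 and 10 min; buffer-only wells as negative control.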
# POLB inh: inhibitors of human DNA polymerase beta. P06746. Pol beta primer extension/strand displacement, fluorescence kinetic. Potency, µM (series often up to 114 µM), actives largely listed as inhibitors. 1.3% of 340,000 active. AID 485314
#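 Kinetic readout of DNA synthesis with strand displacement by Pol beta. Compound and 10 nM enzyme sit 15 min at room temperature; 50 nM substrate starts the reaction, read immediately and at 10 min.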
# Numbers stand for hits; – = inactive; ? = inconclusive; · = not tested or not shown; ! = repeats disagree; [ ] = dose if it differs, or a comment. The call rests on the fitted dose curve; in most records, active means well fitted curve in the direction sought with a large enough effect; inconclusive means small, poorly fitted or top-dose-only effect, or another doubt; inactive means no such curve, though single readings can be large; an effect the other way counts as inactive or inconclusive.
SMILES,POLH inh,L3MBTL1 inh,Pol kappa inh,POLI inh,POLB inh
O=C(OCc1cc(=O)n2nc(-c3cccs3)sc2n1)c1ccccc1Cl,?,·,?,?,35µM
O=C(COC(=O)CNC(=O)c1ccccc1F)Nc1ncc(Cl)cc1Cl,50µM,?,–,?,·
CC1CCN(CCCCOc2ccccc2[N+](=O)[O-])CC1,–,–,–,79µM,–
O=C(CCSCCc1ccccn1)Nc1ccccc1C(F)(F)F,–,·,–,–,–
CCOc1ccccc1-n1c(C)cc(C=O)c1C,–,–,–,–,–
C[C@@H]1O[C@@H](OC[C@H]2O[C@@H](Oc3cc(O)c4c(=O)cc(-c5ccc(O)c(O)c5)oc4c3)[C@H](O)[C@@H](O)[C@@H]2O)[C@H](O)[C@H](O)[C@H]1O,–,–,–,–,·
CCOc1ccc(/C=C2\SC(=S)N(N3C(=O)C4CC4C3=O)C2=O)cc1 (configuration not stated),–,·,–,–,–
Cc1nn(CCCC(=O)NCc2ccccc2)c(=O)c2c1sc1ccccc12,·,·,?,?,79µM
CSc1ccc(/C=N/Nc2nc(C)cc(=O)[nH]2)cc1,?,–,–,–,–
Cc1cccc(NC2=C/C(=N/S(=O)(=O)c3cccs3)c3ccccc3C2=O)c1,–,1.58µM,–,–,–
COc1cc(NC(=O)Cn2cnc3c(SC)nc(N)nc32)cc(OC)c1OC,–,–,–,–,·
CC(=O)N[C@H]1[C@H]([C@H](O)[C@H](O)CO)O[C@](O)(C(=O)O)C[C@@H]1O,–,·,–,–,·
Cc1ccccc1C(=O)OCc1cc(=O)n2nc(-c3cccs3)sc2n1,–,·,–,?,32µM
COc1ccc(Sc2nc(-c3ccccn3)ncc2OC)cc1,–,3.55µM,–,–,–
Cc1ccc(S(=O)(=O)/N=C(/Nc2c(C)cccc2C)c2ccccc2)cc1,–,–,–,–,·
COC1=C/C(=C/c2c(N)n3nc(-c4ccc(C)cc4)sc3nc2=O)C=CC1=O,22µM,–,–,14µM,56µM
Cc1ccc2[nH]c(=O)c(CN(Cc3ccccc3)Cc3nnnn3Cc3ccco3)cc2c1,·,·,–,–,·
C/C=C/c1ccc(OCC(=O)OCC)c(OC)c1,–,–,–,–,–
CCOc1cccc(C(=O)Nc2ccc(NC(=O)c3ccccc3)c(C)c2)c1,–,–,–,–,–
COCCn1c(N)c(C(=O)OCc2ccccc2)c2nc3ccccc3nc21,–,–,–,20µM,–
CC(C)(C)NC(=O)c1cc(F)c(F)cc1Cl,–,·,–,–,89.1µM
CCOCCCNC(=S)N1CCN(c2nc(-c3ccc(F)cc3)cs2)CC1,–,–,–,–,–
CC(C)(C)n1ncc2c(=O)n(Cc3cccc(C(F)(F)F)c3)cnc21,·,·,–,–,·
O=C(CC(C(=O)O)n1ccnc1)c1ccc(Cl)cc1 (configuration not stated),·,·,–,?,·
CC(CCc1ccccc1)NC(=O)CSc1n[nH]c(-c2ccc(F)cc2)n1 (configuration not stated),–,·,–,–,–
SMILES,POLH inh,L3MBTL1 inh,Pol kappa inh,POLI inh,POLB inh
COc1ccc(C(=O)NCC2CCCO2)cc1 (configuration not stated),–,–,–,–,–
CC1(OC(=O)c2ccco2)C(=O)C=C2C=C(C3CC3)OC=C2C1=O (configuration not stated),44.7µM,·,79.4µM,?,·
Cc1ccc(-c2cc[n+](Cc3ccccc3)cc2)cc1,–,–,–,–,–
CCn1c(CSc2nnc(-c3cccnc3)n2-c2ccccc2C)nc2cc(C(=O)O)ccc21,·,?,·,·,3.55µM
COC(=O)CCCC1=CC2=C(c3ccccc3)C(=O)C(C)(OC(=O)C3CCCC3)C(=O)C2=CN1C1CCCC1 (configuration not stated),–,·,–,–,–
COC(=O)c1ccc(CSc2ccc3nnc(-c4ccc(F)cc4)n3n2)o1,–,·,–,–,–
Cc1cc(C)c(OCCOCCn2c(-c3ccc(Cl)cc3)nc3ccccc3c2=O)c(C)c1,–,·,–,–,–
CC(=O)Nc1ccc(NC(=O)c2ccco2)cc1,–,·,–,–,–
Cc1cc(O)cc2c1O[C@](C)(CCC(=O)O)CC2,·,·,–,–,·
CS(=O)(=O)n1nc(-c2ccco2)nc1NCc1ccccc1Cl,–,·,–,?,–
Cc1cc(-c2n[nH]c(=S)n2/N=C/c2ccc(Cl)c([N+](=O)[O-])c2)n[nH]1,–,–,–,–,–
COc1ccc(/C=N/NC(=O)c2ccco2)cc1COc1ccc(F)cc1,–,·,–,79.4µM,?
O=C(NCc1ccc(/C=c2\sc3n(c2=O)CCN=3)o1)C(=O)Nc1ccccc1,·,25.1µM,·,·,4.47µM
COc1ccc(/C=N/NC(=O)c2cc(C(C)(C)C)[nH]n2)cc1COc1ccc(F)cc1F,–,·,–,89.1µM,–
COc1ccc(Cn2c(N)c(C#N)c3nc4ccccc4nc32)cc1OC,–,·,–,25.1µM,–
Cc1ccc(S(=O)(=O)N(CC(O)Cn2c3ccccc3c3ccccc32)c2cccc(C(N)=O)c2)cc1 (configuration not stated),–,·,–,–,–
Cc1ccc(OCCSc2nc(-c3ccccc3C)nc3cc(=O)[nH]n23)cc1Cl,89µM,·,?,?,?
CCOCCc1nnc(NC(=O)Cc2ccc(Br)cc2)s1,–,·,–,–,89.1µM
O=C1/C(=C\c2ccc(Br)o2)Cc2ccccc21,?,–,–,?,40µM
CCCCNC(=O)[C@@H]1CC=C[C@@H]2CCN(Cc3ccc(OC)c(OC)c3)C(=O)[C@@H]21,·,·,–,–,·
COc1ccc2c(CC(=O)N3CCN(S(=O)(=O)c4ccc(F)cc4)CC3)coc2c1,32µM,?,?,?,·
COc1cc(OC)cc(C(=O)N2CCN(C(=O)COc3ccccc3)CC2)c1,–,·,–,–,–
CCC[C@@H]1CC2=CC(=O)CC[C@]2(C)[C@H]2CC[C@@]3(C)[C@@H](CC[C@@]34CCC(=O)O4)[C@H]12,·,·,–,·,·
COC(=O)C1N2C(=O)[C@@H](NC(=O)COc3ccccc3)[C@H]2SC1(C)C (some centres not stated),–,·,–,79.4µM!,·
CC1(C)CC[C@]2(C(=O)O)CC[C@]3(C)C(=CC[C@@H]4[C@@]5(C)CC[C@H](O)C(C)(C)[C@@H]5CC[C@]43C)[C@@H]2C1,–,·,–,–,–
SMILES,POLH inh,L3MBTL1 inh,Pol kappa inh,POLI inh,POLB inh
CCCCN(CCCNC(=O)c1c(C)oc2nc[nH]c(=O)c12)Cc1ccccc1,–,·,–,–,–
Cc1oc(-c2cccc(Cl)c2)nc1CN1CCC(C(=O)NC(C)C)CC1,–,·,–,89µM,–
Cc1ccc(NC(=O)CN(C)C(=O)Cn2ncc(Cl)c(Cl)c2=O)cc1,?,?,–,45µM,?
C=C1c2c(Cl)ccc(O)c2C(O)=C2C(=O)[C@@]3(O)C(O)=C(C(N)=O)C(=O)[C@@H](N(C)C)[C@@H]3[C@@H](O)[C@H]12,·,·,2.5µM,·,·
COc1cc(/C=N/N2C(=O)CSC2=S)ccc1O,–,·,79µM,13µM,–
COc1ccc(/[N+]([O-])=C/c2ccco2)cc1,89.1µM,–,–,?,·
O=C(NC(=S)Nc1cc([N+](=O)[O-])ccc1O)c1ccc2c(c1)OCO2,–,·,–,–,44.7µM
